Where “and” joins values, the source holds several entries; their conditions need not be identical. Identical values can stand only once.
What was measured:
Assay type in all cases: functional
[1] = target: Solute carrier family 2, facilitated glucose transporter member 1 (Homo sapiens) (UniProt P11166); assay: ST_JUDE_LEISH: Cytotoxicity at 2uM final concentration against transgenic Leishmania Mexicana promastigotes LmGLUT1 that are glucose transport deficient and complemented with the human glucose transporter GLUT1. Activity is measured by DNA content using SYBR green in vitro
[2] = target: Hexose transporter 1 (Plasmodium falciparum) (UniProt O97467); assay: ST_JUDE_LEISH: Cytotoxicity at 2uM final concentration against transgenic Leishmania Mexicana promastigotes LmPfHT that are glucose transport deficient and complemented with the Plasmodium falciparum hexose transporter. Activity is measured by DNA content using SYBR green in vitro
[3] = target: Glucose transporter (Leishmania mexicana) (UniProt O61059); assay: ST_JUDE_LEISH: Cytotoxicity at 2uM final concentration against transgenic Leishmania Mexicana promastigotes LmGT2 that are glucose transport deficient and complemented with the L. Mexicana glucose transporter 2. Activity is measured by DNA content using SYBR green in vitro

Solute carrier family 2, facilitated glucose transporter member 1 (Homo sapiens), sequence (P11166 whole entry): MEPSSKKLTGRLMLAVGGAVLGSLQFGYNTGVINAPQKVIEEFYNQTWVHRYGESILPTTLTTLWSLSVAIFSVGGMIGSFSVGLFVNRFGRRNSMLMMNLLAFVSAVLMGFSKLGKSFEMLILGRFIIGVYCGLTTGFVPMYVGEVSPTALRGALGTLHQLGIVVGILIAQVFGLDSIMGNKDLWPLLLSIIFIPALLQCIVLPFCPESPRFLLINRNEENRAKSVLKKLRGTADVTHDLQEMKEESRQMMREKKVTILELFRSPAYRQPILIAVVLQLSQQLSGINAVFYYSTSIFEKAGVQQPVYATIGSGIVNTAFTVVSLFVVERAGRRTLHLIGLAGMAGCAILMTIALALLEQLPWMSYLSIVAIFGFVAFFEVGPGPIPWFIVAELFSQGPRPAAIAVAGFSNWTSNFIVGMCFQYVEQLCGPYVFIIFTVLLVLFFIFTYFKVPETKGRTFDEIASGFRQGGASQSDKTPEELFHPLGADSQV

Row | SMILES | inhibition [1] | inhibition [2] | inhibition [3]
1 | COc1ccc(Nc2nccc(N3CCC(NC(=O)c4cccc(NC(C)=O)c4)C3)n2)cc1 (stereo unspecified) | 0.39% | 0.61% | 1.86%
2 | N=C(/N=C(/NCCCCCCN/C(=N\C(=N)Nc1ccc(Cl)cc1)N1CCOCC1)N1CCOCC1)Nc1ccc(Cl)cc1 | 10.5% | 9.54% | 9.37%
3 | O=C(Nc1ccc(Cl)cc1)c1cc(Cl)ccc1NC(=O)C1(c2ccc(Cl)cc2)CCCC1 | -0.07% | 2.74% | 1.43%
4 | O=c1c(Br)c(C(F)(F)F)[nH]c2ccc(Oc3ccccc3)cc12 | 2.41% | 2.75% | 2.63%
5 | CC(C)c1ccc(NC(=O)N[C@H]2CCN(CCCCCNC(=O)/C=C/c3ccc(Cl)c(Cl)c3)C2)cc1 | 2.04% | -3.46% | 2.9%
6 | Cc1cc(O)c(-c2cccc(Oc3ccc(Cl)cc3)c2)c(C)n1 | -1.02% | 1.39% | -3.29%
7 | Fc1ccc2ncc(Cl)c(CCN3CCC(NCc4cc5c(cn4)OCCO5)CC3)c2c1 | 11% | 11.7% | -0.41%
8 | Nc1ccc2[nH]cc(C3CCN(CC4CCC(NC(=O)/C=C/c5ccccc5Cl)CC4)CC3)c2n1 (stereo unspecified) | 3.23% | 3.23% | 2.48%
9 | O=C(Cc1ccccn1)Nc1cccc(-c2cccc(-c3nc4cc(C(F)(F)F)ccc4[nH]3)c2)c1 | 0.14% | 1.02% | -0.1%
10 | COc1ccc(CNC(=O)NC2CCN(c3ccnc(Nc4ccc(F)cc4)n3)CC2)cc1 | 0.86% | 1.1% | 0.64%
11 | CCOc1ccc(-c2nonc2NC(=O)c2ccc(OC)cc2)cc1OCC | -1.17% | 4.75% | -0.16%
12 | Clc1ccc(Cn2nc(Br)nc2Br)c(Cl)c1 | -0.61% | -1.03% | -4.56%
13 | O=C(/C=C/c1ccc(Cl)c(Cl)c1)NCCCCCN1CCCN(C(=O)Nc2ccc([N+](=O)[O-])cc2)CC1 | 1.18% | 1.11% | 4.07%
14 | Cc1[nH]c(C)c(-c2ccc(-c3ccc(OCC(F)(F)F)cc3)nc2)c(=O)c1Cl | 5.76% | 4.89% | 6.06%
15 | CCC[C@@H]([C@@H](CC1CCC(C)CC1)C(=O)N[C@@H](CO)C(=O)Nc1nccs1)N(O)C=O (stereo partly specified) | 1.25% | 2.18% | 1.54%
16 | O=C(CN1CCCCC1)Nc1ccc(Nc2nccc(NCC(O)c3ccccc3)n2)cc1 (stereo unspecified) | 11.7% | 9.59% | 7.17%

Row | SMILES | inhibition [1] | inhibition [2] | inhibition [3]
17 | NC1=NC2(CCCCC2)N(OCCCCCCCCNc2nc(N)nc(N)n2)C(N)=N1 | 4.34% | 5.05% | 5.12%
18 | CC(=O)Nc1nc(C(=O)Nc2ccc(-c3ccc(-c4nc5cc(F)ccc5[nH]4)cc3)cc2)cs1 | 2.38% | -2.61% | -1.02%
19 | Cc1ccc(NC(=O)NC2CCN(CCCCCNC(=O)C3CC3c3ccc(Cl)c(Cl)c3)CC2)cc1 (stereo unspecified) | -4.5% | -2.29% | -3.29%
20 | COc1ccc(CNc2ccnc(-n3cnc4cc(C)c(C)cc43)n2)cc1Cl | 4.37% | 3.69% | 2.53%
21 | O=C(/C=C/c1ccccc1Cl)Nc1ccc(Br)c(OCCN2CCCCC2)c1 | 2.43% | 2.16% | -0.1%
22 | NCC1CCCN1Cc1ccc(-c2ccc(-c3nc4cc(C(F)(F)F)ccc4[nH]3)cc2)cc1 (stereo unspecified) | 3.73% | 1.2% | 1.46%
23 | COc1ccc(C[C@H](N)C(=O)N[C@H]2[C@@H](O)[C@H](n3cnc4c(N(C)C)ncnc43)O[C@@H]2CO)cc1 | 3.7% and 0.1% | 1.9% and 3.79% | 3.16% and 2.8%
24 | Cc1cnc(C(=O)Nc2cccc(-c3ccc(-c4nc5cc(F)ccc5[nH]4)cc3)c2)cn1 | 12.2% | 10% | 8.63%
25 | CS(=O)(=O)NCCCNCc1ccc(-c2cccc(-c3nc4cc(F)ccc4[nH]3)c2)cc1 | -2.11% | 0.22% | -0.29%
26 | CCCCNCCOc1ccc(-c2nc(-c3ccccc3)c(-c3ccccc3)[nH]2)cc1 | 1.09% | -0.08% | 0.53%
27 | Cc1csc2nc(C(C)c3ccc(NC(=O)c4cccs4)cc3)oc(=O)c12 (stereo unspecified) | 1.03% | -0.57% | -0.38%
28 | CC(C)c1sc(N2CCN(C)CC2)nc1C(=O)NCCc1ccc(Br)cc1 | 3.06% | 1.28% | 2.14%
29 | O=C(NC1CCN(Cc2ccccc2)CC1)c1cc(-c2cccnc2)nc2ccc(Cl)cc12 | 8.75% | 6.45% | 8.35%
30 | CCS(=O)(=O)Nc1ccc2[nH]cc(C3CCN(CCC4CCN(C(=O)/C=C/c5ccc(Cl)c(Cl)c5)CC4)CC3)c2c1 | 2.73% | 4.42% | 1.91%
31 | O=C(Nc1ccc([N+](=O)[O-])cc1)Nc1nc2ccc(Cl)cc2s1 | 5.09% | 4.52% | 1.81%
32 | COc1ccc2nccc([C@@H](O)CN3CCC(NCc4nc5c(cc4Cl)SCC(=O)N5)C(F)C3)c2c1 (stereo partly specified) | 2.28% and 11.3% | 2.07% and 9.64% | 1.15% and 6.72%

Reference: ChEMBL document CHEMBL3433997, “St. Jude Leishmania screening dataset” (2016)
